# Reference: PubChem BioAssay (Tox21)
# Several values for one entry are separate records, joined by “and”; a condition that tells them apart may be missing. Identical values can stand only once. Records with an inconclusive call do not appear. Values without a mark were called inactive. Activity calls are given as the source filed them. The call rests on the fitted dose curve; in most records, active means well fitted cell-killing curve with a large enough effect in the repeat runs; inconclusive means weak or mixed curves, or effect the other way; inactive means flat fitted curve, though single readings scatter.
# Test: qHTS assay to identify small molecule agonists of the constitutive androstane receptor (CAR) signaling pathway - cell viability counter screen (AID 1224836); further: nearly all actives have a fitted effect of over 45% in size
# Conditions: HepG2-CYP2B6-hCAR viability, CellTiter-Fluor, 23 h, PK11195 added to every well; series mostly up to 92.4 µM; viability change, negative = cytotoxic: at the top concentration
# From the text: U.S. Tox21 Program National Center for Advancing Translational Sciences [NCATS] NIH Chemical Genomics Center [NCGC] U.S. Environmental Protection Agency [EPA] National Institutes of Environmental Health Sciences [NIEHS] National Toxicology Program [NTP] U.S. Food and Drug Administration [FDA] Tox21 Assay Overview: The constitutive androstane receptor (CAR) is a nuclear receptor which regulates multiple drug metabolizing enzymes (DMEs) and transporters. Activating CAR will generally increase the transcription and subsequent translation of CYP2B6 and CYP3A4. These two DMEs represent about 50% of the drug metabolizing potential in the body. […] Recently, there have also been studies performed indicating CARs role in energy metabolism and cancer therapy. Therefore, inducing CARs activity could have a potential effect on diabetes and cancer. Identifying environmental toxins and compounds which modulate CAR, through the use of the Tox21 10K compound collection, will be an important step in determining the toxicity and potential therapeutic effects these factors will have on the human body. To differentiate true CAR agonists from cytotoxic substances, the assay is multiplexed with a cell viability assay.
# Tox21 Assay Protocol Summary: A double-stable (hCAR and CYP2B6-2.2kb) transfected cell line, derived from human hepatoma (HepG2) cells, was utilized for the duration of the quantitative high-throughput screens. The HepG2-CYP2B6-hCAR cells were dispensed at 2500 cells/4 uL/well in 1536-well white solid bottom plates using a Multidrop Combi. After the assay plates were incubated at 37 C/5% CO2 for 4 hrs, 23 nL of compounds at 15 concentrations (from 5-48 columns) or positive control (from 1 to 4 columns) were transferred to the assay plates using a Pintool station. One uL of PK11195 (final concentration = 0.75 uM) was added, using a Flying Reagent Dispenser, inside each well. After a 23 hr incubation period at 37 C/5% CO2, 1 uL of CellTiter-Fluor reagent was added into each well of the assay plates using a Flying Reagent Dispenser. The fluorescence intensity in the plates was then measured using a ViewLux plate reader.
# On the % scale 0 is the no-effect control and ±100 the full control effect; potency means the concentration at half of the fitted maximal effect.
SMILES,"viability change, negative = cytotoxic",Potency
CCCCC(CC)COC(=O)c1c(Br)c(Br)c(Br)c(Br)c1C(=O)OCC(CC)CCCC (stereo not given),1.86% [at 42.5 µM],
c1ccc2sc(SNC3CCCCC3)nc2c1,,inactive
Oc1cccc(Cl)c1,-4.81%,
Nc1cccc2ccccc12,,inactive
CC(C)(C)c1ccc(CCOc2ncnc3ccccc23)cc1,2.99%,
CN[C@@H](C)[C@H](O)c1ccccc1,7.65% [at 42.5 µM],
CCC[N+](CCC)(CCC)CCC,4.95%,
CCOC(C(=O)OCCN(C)C)(c1ccccc1)c1ccccc1,-2.02% [at 42.5 µM],
O=C(Cc1ccccc1)c1ccccc1,-3.36%,
CCCCCCCCn1sccc1=O,,61.3 µM (active) and 25.5 µM (active)
COc1cc(CC(C)N)c(OC)cc1Br (stereo not given),-17.2%,
CCOP(=S)(OCC)Oc1ccc(S(C)=O)cc1 (stereo not given),0.194%,
C[N+]1(CCF)[C@@H]2CC[C@H]1CC(OC(=O)C(O)(c1ccccc1)c1ccccc1)C2 (stereo not given in full),0.662% [at 42.5 µM],
C=CCOC(=O)C(C)(C)OC(=O)c1cc(-n2c(=O)cc(C(F)(F)F)n(C)c2=O)ccc1Cl,-6.5%,
CC(Cl)C(=O)O (stereo not given),-0.511%,
O=C1CC[C@@]2(O)[C@H]3Cc4ccc(O)c5c4[C@@]2(CCN3CC2CC2)[C@H]1O5,0.431% [at 42.5 µM],
CC(O)CN1CCN(CC(=O)[O-])CCN(CC(=O)[O-])CCN(CC(=O)[O-])CC1.[Gd+3] (stereo not given),-0.0027% [at 42.5 µM],
CC(C)c1ccc(NC(=O)N(C)C)cc1,-3.34%,
COC(=O)C1(O)c2ccccc2-c2ccccc21,2.93%,
O=C=NC1CCCCC1,-6.76%,

SMILES,"viability change, negative = cytotoxic",Potency
CN(C)c1ccc(N=O)cc1,,27.4 µM (active) and 43.3 µM (active)
Clc1ccc(Cl)c(Cl)c1,,inactive
C#CC(O)(C=CCl)CC (stereo not given),7.93% [at 42.5 µM],
CCOC(=O)c1cncn1C(C)c1ccccc1 (stereo not given),0.293% [at 42.5 µM],
Cc1ccc(N)c(C)c1,,inactive
CCSCc1ccccc1OC(=O)NC,-14.1%,
NP(N)(=O)NC(=O)c1ccc(F)cc1,-2.98% [at 42.5 µM],
CCCN(CCOc1c(Cl)cc(Cl)cc1Cl)C(=O)n1ccnc1,-34.3%,
CCCCNC(=O)OCC#CI,,30.6 µM (active)
C[N+](C)(C)CCOC(=O)C(O)(c1ccccc1)c1ccccc1,-1.26% [at 42.5 µM],
CCOP(=O)(SC(C)CC)N1CCSC1=O (stereo not given),-1.17%,
O=C([O-])c1ccccn1.O=C([O-])c1ccccn1.O=C([O-])c1ccccn1.[Cr+3],0.335%,
C=C(C)C(=O)OCCCCOC(=O)C(=C)C,-0.0457%,
CCCSP(=S)(OCC)Oc1ccc(SC)cc1 (stereo not given),5.66%,
CN1CC[C@]23c4c5ccc(O)c4O[C@H]2[C@@H](O)C=C[C@H]3[C@H]1C5,-8.34%,
CCN(C(C)=O)c1cccc(-c2ccnc3c(C#N)cnn23)c1,7.58% [at 42.5 µM],
O=C(O)CCCOc1ccc(Cl)cc1Cl,,inactive
CCOP(=S)(S)OCC,3.91%,
CCCCOC(=O)CCC(=O)OCCCC,-0.304%,
Clc1ccccc1,0%,
